Key:
Assay in all cases: log2 ratio of Biotin-Ahx-Ub-VS probe labelling (fragment/DMSO); higher = less target engagement (more negative = stronger competition), active = hit call of the paper (q ≤ 0.05, log2 ratio ≤ -1)
Settings in all cases: compound concentration: 200 uM; treatment time: 3 h
USP19 = target: T1, USP19 (UniProt O94966)
T1 sequence (whole entry): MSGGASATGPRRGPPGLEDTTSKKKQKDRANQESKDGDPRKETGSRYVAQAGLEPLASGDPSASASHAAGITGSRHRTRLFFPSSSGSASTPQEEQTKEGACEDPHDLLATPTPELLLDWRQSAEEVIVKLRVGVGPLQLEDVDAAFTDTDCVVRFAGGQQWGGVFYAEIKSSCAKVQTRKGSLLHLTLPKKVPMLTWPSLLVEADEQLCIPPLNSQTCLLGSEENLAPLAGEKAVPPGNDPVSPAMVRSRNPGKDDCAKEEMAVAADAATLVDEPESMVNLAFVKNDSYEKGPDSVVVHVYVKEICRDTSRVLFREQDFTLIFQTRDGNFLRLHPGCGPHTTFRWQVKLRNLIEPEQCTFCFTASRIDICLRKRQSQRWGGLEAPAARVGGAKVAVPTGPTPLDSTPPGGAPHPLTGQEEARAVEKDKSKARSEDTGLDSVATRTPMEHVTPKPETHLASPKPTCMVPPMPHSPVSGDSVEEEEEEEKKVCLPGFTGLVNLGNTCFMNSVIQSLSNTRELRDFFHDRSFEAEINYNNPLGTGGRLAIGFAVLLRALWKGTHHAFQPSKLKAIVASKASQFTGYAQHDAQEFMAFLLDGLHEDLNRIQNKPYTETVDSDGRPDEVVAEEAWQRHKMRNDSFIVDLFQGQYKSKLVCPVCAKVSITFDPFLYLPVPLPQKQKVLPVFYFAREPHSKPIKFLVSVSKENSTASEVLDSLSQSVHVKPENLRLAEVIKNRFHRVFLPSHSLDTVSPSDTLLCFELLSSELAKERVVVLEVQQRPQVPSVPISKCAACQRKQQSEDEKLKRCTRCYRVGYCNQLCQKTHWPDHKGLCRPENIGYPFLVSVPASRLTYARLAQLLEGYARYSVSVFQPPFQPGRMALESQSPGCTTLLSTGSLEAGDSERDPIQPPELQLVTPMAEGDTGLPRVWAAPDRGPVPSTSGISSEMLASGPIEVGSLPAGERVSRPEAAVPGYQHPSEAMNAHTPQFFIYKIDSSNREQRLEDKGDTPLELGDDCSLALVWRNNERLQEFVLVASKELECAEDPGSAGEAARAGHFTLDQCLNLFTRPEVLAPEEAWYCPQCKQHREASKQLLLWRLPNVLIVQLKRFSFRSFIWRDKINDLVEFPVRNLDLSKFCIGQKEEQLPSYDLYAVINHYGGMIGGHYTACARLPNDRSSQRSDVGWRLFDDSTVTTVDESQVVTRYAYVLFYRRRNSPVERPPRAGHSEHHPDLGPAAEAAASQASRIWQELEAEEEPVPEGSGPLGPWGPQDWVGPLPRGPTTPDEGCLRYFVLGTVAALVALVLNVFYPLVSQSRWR
How it was run: (§1)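 HEK293T lysate, 495 µg per sample in Tris/CHAPS/IGEPAL buffer with protease inhibitors, was treated in triplicate with fragment at 200 µM or vehicle for 3 h and then with Biotin-Ahx-Ub-VS at 0.5 µM final for 1 h. Labelled DUBs were NeutrAvidin-enriched, digested with LysC and trypsin, and run by diaPASEF LC-MS/MS. Spectronaut label-free quantities were global-median-normalised, and values are average log2 fragment/vehicle ratios by unpaired t-test on proteins with ≥2 unique peptides.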

USP22 = target: T2, USP22 (UniProt Q9UPT9)
T2 sequence (whole entry): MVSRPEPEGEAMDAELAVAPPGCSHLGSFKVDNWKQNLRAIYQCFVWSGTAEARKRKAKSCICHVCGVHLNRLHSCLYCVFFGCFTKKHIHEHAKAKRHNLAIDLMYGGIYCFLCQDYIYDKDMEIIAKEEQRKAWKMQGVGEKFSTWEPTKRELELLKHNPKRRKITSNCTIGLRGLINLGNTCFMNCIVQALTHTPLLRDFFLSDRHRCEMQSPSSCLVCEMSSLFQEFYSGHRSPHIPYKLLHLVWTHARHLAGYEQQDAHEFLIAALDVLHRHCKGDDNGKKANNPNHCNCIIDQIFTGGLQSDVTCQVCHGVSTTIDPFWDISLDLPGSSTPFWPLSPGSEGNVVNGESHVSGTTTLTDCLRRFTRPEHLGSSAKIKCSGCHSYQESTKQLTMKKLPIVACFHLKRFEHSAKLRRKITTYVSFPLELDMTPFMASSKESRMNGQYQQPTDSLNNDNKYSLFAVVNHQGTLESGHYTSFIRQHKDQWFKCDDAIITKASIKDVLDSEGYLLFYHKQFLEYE
How it was run: as §1

USP24 = USP24 (UniProt Q9UPU5)
Sequence of USP24 (Q9UPU5 whole entry): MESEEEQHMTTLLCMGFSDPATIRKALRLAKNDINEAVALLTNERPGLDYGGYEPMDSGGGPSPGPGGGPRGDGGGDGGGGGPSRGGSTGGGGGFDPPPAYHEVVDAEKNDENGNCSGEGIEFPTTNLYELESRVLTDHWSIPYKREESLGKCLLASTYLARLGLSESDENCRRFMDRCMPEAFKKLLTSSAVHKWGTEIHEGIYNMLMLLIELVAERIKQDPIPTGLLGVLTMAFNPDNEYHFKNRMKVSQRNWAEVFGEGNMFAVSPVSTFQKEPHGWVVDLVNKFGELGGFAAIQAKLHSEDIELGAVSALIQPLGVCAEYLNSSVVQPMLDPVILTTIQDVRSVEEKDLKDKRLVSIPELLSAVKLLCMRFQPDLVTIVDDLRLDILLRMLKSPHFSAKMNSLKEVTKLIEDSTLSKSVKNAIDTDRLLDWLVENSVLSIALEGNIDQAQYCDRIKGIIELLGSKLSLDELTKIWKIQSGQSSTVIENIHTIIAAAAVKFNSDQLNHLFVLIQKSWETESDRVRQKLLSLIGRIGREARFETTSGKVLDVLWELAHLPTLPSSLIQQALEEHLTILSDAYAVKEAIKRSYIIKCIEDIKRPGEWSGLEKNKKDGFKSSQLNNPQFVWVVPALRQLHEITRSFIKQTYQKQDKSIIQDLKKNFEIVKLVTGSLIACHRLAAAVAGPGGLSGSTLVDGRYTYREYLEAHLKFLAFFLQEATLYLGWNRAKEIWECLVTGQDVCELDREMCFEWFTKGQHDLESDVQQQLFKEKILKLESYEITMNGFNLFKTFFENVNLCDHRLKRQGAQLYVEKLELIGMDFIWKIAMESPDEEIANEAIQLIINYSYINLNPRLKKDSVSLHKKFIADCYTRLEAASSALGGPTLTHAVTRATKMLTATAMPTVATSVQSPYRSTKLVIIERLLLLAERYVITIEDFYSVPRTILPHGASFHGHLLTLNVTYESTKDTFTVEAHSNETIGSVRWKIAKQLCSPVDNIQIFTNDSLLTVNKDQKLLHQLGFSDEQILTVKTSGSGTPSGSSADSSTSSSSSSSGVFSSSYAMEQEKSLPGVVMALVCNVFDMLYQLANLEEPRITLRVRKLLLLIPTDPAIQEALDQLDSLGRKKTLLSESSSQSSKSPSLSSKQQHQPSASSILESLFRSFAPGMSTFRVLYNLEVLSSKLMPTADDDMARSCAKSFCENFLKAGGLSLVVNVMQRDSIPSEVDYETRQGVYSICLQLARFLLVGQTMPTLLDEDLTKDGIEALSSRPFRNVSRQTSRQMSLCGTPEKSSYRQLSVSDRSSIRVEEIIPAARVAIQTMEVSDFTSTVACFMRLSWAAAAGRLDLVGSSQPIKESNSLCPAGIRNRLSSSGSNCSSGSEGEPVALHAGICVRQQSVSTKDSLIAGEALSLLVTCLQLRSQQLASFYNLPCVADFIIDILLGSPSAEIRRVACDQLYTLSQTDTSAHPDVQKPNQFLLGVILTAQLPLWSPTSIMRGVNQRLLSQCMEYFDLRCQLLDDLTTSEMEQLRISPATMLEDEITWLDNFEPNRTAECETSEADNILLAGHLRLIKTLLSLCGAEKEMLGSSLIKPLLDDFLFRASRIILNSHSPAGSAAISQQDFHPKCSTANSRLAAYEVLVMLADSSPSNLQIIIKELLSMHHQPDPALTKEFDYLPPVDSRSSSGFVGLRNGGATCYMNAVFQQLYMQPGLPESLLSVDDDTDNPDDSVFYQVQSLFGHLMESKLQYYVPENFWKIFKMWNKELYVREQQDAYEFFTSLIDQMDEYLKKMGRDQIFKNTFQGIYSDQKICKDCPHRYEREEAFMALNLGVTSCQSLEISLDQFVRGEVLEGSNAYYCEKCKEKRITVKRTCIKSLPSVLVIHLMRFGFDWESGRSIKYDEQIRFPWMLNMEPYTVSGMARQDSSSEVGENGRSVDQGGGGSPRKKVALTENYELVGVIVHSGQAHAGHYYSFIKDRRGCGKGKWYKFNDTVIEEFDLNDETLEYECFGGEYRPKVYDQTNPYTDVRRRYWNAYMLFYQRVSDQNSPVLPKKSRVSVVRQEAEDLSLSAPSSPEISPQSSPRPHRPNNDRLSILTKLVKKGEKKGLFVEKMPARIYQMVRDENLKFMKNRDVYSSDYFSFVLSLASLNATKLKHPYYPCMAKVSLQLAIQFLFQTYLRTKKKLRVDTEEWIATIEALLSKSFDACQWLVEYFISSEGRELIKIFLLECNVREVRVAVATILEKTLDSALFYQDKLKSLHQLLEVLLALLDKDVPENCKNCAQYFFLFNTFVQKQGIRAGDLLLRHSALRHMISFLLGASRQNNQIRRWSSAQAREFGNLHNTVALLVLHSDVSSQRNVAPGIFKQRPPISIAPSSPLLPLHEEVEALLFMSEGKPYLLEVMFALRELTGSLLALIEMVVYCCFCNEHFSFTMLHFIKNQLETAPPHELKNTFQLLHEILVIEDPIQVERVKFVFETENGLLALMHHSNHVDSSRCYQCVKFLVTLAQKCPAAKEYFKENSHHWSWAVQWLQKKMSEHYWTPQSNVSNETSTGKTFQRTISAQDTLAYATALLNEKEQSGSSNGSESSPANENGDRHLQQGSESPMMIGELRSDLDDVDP
How it was run: as §1

USP25 = target: T3, USP25 (UniProt Q9UHP3)
T3 sequence (whole entry): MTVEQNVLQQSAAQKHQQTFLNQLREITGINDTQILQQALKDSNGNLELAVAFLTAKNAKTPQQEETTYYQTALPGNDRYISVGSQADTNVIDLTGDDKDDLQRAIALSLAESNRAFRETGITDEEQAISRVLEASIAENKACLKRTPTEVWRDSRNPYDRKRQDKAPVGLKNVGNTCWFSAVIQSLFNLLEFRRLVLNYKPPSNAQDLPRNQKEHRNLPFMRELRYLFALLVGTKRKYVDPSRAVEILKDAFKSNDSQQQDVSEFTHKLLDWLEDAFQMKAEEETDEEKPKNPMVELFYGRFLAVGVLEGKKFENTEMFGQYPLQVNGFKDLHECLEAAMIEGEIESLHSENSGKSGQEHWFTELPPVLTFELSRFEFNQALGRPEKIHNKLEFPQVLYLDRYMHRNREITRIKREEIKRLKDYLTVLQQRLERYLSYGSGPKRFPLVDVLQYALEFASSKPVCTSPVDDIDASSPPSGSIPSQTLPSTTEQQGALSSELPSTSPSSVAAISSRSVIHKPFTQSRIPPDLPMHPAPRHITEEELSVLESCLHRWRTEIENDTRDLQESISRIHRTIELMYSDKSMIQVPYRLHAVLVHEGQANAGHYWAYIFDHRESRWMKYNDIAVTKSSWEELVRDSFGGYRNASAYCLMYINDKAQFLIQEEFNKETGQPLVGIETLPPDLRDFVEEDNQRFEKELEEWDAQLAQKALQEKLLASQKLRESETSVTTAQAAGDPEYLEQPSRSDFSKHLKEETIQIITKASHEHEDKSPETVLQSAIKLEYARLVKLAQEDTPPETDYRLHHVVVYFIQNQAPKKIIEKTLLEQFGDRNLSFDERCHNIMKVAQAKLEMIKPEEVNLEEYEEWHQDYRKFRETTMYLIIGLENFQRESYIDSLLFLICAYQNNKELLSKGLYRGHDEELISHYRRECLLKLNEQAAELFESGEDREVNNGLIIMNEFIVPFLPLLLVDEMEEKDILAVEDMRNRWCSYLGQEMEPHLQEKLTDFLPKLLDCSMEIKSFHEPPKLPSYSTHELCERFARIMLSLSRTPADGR
How it was run: as §1

USP28 = target: T4, USP28 (UniProt Q96RU2)
T4 sequence (whole entry): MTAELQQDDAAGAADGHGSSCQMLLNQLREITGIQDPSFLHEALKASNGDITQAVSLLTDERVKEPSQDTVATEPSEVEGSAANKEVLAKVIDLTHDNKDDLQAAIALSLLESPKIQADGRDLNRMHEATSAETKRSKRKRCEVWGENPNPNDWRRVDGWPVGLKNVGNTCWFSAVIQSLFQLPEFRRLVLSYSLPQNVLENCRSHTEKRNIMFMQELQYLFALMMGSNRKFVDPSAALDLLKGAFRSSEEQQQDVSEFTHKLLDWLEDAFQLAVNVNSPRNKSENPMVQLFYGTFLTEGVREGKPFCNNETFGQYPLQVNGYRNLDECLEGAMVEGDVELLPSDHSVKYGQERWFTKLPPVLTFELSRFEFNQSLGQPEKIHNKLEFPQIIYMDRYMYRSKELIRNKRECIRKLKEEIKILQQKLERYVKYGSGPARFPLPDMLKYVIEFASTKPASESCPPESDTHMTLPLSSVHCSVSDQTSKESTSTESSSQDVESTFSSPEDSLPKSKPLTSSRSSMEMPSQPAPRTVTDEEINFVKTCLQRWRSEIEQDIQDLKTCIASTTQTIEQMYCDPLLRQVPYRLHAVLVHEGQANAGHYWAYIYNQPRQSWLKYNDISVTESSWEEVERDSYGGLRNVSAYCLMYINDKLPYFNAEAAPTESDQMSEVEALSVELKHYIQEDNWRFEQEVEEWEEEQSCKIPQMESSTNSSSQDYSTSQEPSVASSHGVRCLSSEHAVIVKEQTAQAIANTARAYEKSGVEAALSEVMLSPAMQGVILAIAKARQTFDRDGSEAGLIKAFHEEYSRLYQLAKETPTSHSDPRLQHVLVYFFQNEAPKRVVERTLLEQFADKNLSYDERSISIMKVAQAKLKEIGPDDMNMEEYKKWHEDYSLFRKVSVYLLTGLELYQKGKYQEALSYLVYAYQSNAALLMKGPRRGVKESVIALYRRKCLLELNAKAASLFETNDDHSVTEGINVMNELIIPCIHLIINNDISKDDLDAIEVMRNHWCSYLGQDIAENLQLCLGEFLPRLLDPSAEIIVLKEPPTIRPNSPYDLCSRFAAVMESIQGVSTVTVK
How it was run: as §1

Measured: log2 ratio of Biotin-Ahx-Ub-VS probe labelling

C[C@H]1CN(C(=O)CCl)CCN1C(=O)c1cnn(C)c1.Cl
inactive: USP19 -0.18 | USP22 -0.177 | USP24 -0.132 | USP25 -0.0187 | USP28 -0.325

From the supplement of paper PMC11732987, “Enantioselective OTUD7B fragment discovery through chemoproteomics screening and high-throughput optimisation” (Communications Chemistry, 2025)
